In the supplement of paper PMC10849652:
Targets with a hit are over-represented here; the source holds about 7,900 in all. About 0.6% of all pairs of compound and target were hits.

Assays:
Assay in all cases: log2 fold change, soluble protein after heating vs DMSO (PISA); higher = thermal stabilisation; K562 cells, 10 uM, 30 min; active = over 0.2 and 3.5 SD of the protein, either way, in both replicates (recomputed)
[1] = compound: NC(=O)Nc1cc(-c2cccc(F)c2)sc1C(=O)N[C@H]1CCCNC1
How it was run: (§1)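 Soluble protein was defined as the supernatant after 21,000xg for 90 min. It came from K562 cells at 2×10^6 cells/mL given 10 μM compound for 30 min, heated in aliquots for 3 min across 48°C-58°C, pooled, and extracted in PBS with 0.5% NP-40 at 4°C, and was quantified by TMTpro 16plex LC-MS/MS with equalised channel sums. Thermal stability against control samples, from duplicates, is reported as log2 fold change.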

[2] = compound: NC(=O)c1cnc(N[C@@H]2CCCC[C@@H]2N)nc1Nc1cccc(-n2nccn2)c1
How it was run: as §1

[3] = compound: NC1(c2ccc(-c3nc4ccn5c(=O)[nH]nc5c4cc3-c3ccccc3)cc2)CCC1
How it was run: as §1

[4] = compound: NCC(=O)Nc1ccc(-n2nc(C(F)(F)F)cc2-c2ccc3c(ccc4ccccc43)c2)cc1
How it was run: as §1

entinostat = compound: Nc1ccccc1NC(=O)c1ccc(CNC(=O)OCc2cccnc2)cc1 [entinostat]
How it was run: as §1

vorinostat = compound: O=C(CCCCCCC(=O)Nc1ccccc1)NO [vorinostat]
How it was run: as §1

silmitasertib = compound: O=C(O)c1ccc2c(c1)nc(Nc1cccc(Cl)c1)c1ccncc12 [silmitasertib]
How it was run: as §1

citarinostat = compound: O=C(CCCCCCNC(=O)c1cnc(N(c2ccccc2)c2ccccc2Cl)nc1)NO [citarinostat]
How it was run: as §1

[5] = compound: O=C1NC(=O)C(c2cnc3ccccn23)=C1c1cn2c3c(cc(F)cc13)CN(C(=O)N1CCCCC1)CC2
How it was run: as §1

[6] = compound: c1cc(OCCN2CCCCC2)cc(-c2n[nH]c3ccc(-c4nnc[nH]4)cc23)c1
How it was run: as §1

Measured: log2 fold change

PRKD3 (UniProt O94806)
inactive: [1] -0.565 | [2] -0.263 | [3] -0.285 | [4] -0.213 | entinostat 0.34 | vorinostat 0.096 | silmitasertib 0.021

PRKACA (UniProt P17612)
inactive: [1] 0.097 | [2] 0.048 | [3] -0.132 | [4] -0.025 | entinostat -0.019 | vorinostat 0.02 | citarinostat 0.023 | silmitasertib -0.051 | [5] 0.05 | [6] -0.067

PRG4 (UniProt Q92954)
inactive: [1] -0.168 | [2] -0.113 | [3] -0.16 | [4] -0.068 | entinostat -0.156 | vorinostat 0.201 | citarinostat -0.015 | silmitasertib 0 | [5] -0.109 | [6] -0.097

POLR3D (UniProt P05423)
inactive: [1] -0.061 | [3] -0.115 | [4] -0.028 | entinostat 0.03 | vorinostat 0.158 | silmitasertib 0.078 | [5] 0.032
active: [2] 1.51

PNPLA4 (UniProt P41247)
inactive: [1] 0 | [2] -0.118 | [3] -0.357 | [4] 0.131 | entinostat -0.093 | citarinostat 0.602 | silmitasertib 0.012 | [6] -0.071

PTK2B (UniProt Q14289)
inactive: [1] 0.076 | [2] 0.091 | [3] -0.13 | [4] -0.092 | entinostat 0.128 | vorinostat 0.011 | silmitasertib 0.054 | [5] 0.072

QRICH1 (UniProt Q2TAL8)
inactive: [1] -0.043 | [2] -0.119 | [3] -0.137 | [4] -0.093 | entinostat 0.168 | citarinostat 0.11 | silmitasertib 0.047 | [5] -0.276 | [6] 0.027

PGK2 (UniProt P07205)
Chain of UniProt P07205 (P07205 whole entry, looked up): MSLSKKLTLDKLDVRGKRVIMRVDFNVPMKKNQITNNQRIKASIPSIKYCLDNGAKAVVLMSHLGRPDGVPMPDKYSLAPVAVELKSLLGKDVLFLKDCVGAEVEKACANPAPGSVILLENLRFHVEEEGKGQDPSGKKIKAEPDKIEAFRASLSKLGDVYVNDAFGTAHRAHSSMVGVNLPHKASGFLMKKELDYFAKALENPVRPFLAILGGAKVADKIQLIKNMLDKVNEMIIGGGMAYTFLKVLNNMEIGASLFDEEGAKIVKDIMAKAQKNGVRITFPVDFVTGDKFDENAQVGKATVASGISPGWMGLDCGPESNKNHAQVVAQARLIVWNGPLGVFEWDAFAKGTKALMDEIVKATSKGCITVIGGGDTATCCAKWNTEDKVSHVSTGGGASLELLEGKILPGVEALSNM
active: [5] -0.532
inactive: [1] -0.056 | [2] -0.032 | [3] -0.038 | [4] -0.134 | entinostat 0.021 | vorinostat -0.056 | citarinostat -0.121 | silmitasertib 0.172 | [6] -0.012

POLR2C (UniProt P19387)
inactive: [1] -0.046 | [2] -0.026 | [3] -0.131 | [4] -0.196 | entinostat -0.031 | citarinostat 0.017 | silmitasertib 0.118 | [5] -0.023 | [6] -0.195

PDE6D (UniProt O43924)
Chain of UniProt O43924 (O43924 whole entry, looked up): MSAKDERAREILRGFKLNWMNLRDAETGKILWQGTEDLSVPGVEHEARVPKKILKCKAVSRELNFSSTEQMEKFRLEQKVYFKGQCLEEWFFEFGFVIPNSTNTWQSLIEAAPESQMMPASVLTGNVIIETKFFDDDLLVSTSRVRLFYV
inactive: [1] 0.001 | [2] -0.113 | [3] 0.122 | [4] 0.025 | entinostat 0.125 | vorinostat -0.007 | silmitasertib 0.077 | [5] 0.009

POLA1 (UniProt P09884)
inactive: [1] -0.014 | [2] -0.068 | [3] -0.225 | [4] -0.04 | entinostat 0.07 | vorinostat 0.054 | citarinostat 0.155 | silmitasertib 0.021 | [5] -0.113 | [6] 0.227

PI4K2B (UniProt Q8TCG2)
Chain of UniProt Q8TCG2 (Q8TCG2 whole entry, looked up): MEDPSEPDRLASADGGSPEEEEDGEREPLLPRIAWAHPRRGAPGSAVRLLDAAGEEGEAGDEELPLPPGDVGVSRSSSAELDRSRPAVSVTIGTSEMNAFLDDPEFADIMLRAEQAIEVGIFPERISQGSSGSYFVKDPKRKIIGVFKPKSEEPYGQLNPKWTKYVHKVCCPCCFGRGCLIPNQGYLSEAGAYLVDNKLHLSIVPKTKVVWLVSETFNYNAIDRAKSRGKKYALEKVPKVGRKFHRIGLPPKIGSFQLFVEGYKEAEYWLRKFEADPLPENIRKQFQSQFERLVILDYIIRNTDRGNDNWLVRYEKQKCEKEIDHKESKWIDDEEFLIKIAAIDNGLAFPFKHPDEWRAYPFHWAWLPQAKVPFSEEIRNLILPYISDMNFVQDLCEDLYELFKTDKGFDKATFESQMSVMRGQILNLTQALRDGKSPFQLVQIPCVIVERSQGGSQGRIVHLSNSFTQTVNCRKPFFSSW
inactive: [1] 0.092 | [3] -0.08 | [4] -0.069 | entinostat 0.066 | vorinostat -0.021 | citarinostat 0.075 | silmitasertib 0.051 | [6] 0.111
active: [2] 0.704

PTTG1 (UniProt O95997)
inactive: [1] -0.006 | [2] -0.098 | [3] -0.015 | [4] -0.071 | entinostat 0.035 | vorinostat -0.043 | citarinostat 0.027 | silmitasertib -0.002 | [5] -0.023 | [6] -0.128

PSMB9 (UniProt P28065)
Chain of UniProt P28065 (P28065 whole entry, looked up): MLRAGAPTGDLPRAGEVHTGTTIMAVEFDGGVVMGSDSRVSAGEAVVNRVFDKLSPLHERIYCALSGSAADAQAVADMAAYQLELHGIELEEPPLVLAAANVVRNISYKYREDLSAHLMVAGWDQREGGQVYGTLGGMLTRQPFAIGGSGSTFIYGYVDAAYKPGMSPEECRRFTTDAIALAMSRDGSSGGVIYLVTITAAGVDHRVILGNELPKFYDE
inactive: [1] -0.122 | [2] -0.102 | [4] 0.029 | entinostat -0.118 | vorinostat 0.086 | citarinostat -0.028 | [5] -0.061 | [6] 0

PNN (UniProt Q9H307)
inactive: [1] -0.018 | [2] -0.24 | [3] 0.053 | entinostat 0.021 | vorinostat 0.045 | citarinostat -0.077 | silmitasertib -0.124 | [5] 0.106
active: [6] -0.446

PMS2CL (UniProt Q68D20)
inactive: [3] 0.185 | silmitasertib 0.095 | [5] 0.062

POLB (UniProt P06746)
inactive: [1] -0.103 | entinostat 0.107 | vorinostat -0.106 | citarinostat 0.189 | [5] 0.113 | [6] -0.026

PSMA3 (UniProt H0YJ03)
inactive: [2] -0.059 | [4] -0.048 | citarinostat 0.081 | [6] 0.143

PRKD2 (UniProt M0R346)
inactive: [1] -0.279 | entinostat 0.032 | vorinostat 0.021 | [5] -0.15

PAN2 (UniProt Q504Q3)
inactive: [4] -0.198 | citarinostat -0.127 | [6] 0.002

PRR14L (UniProt Q5THK1)
Chain of UniProt Q5THK1 (Q5THK1 whole entry, looked up): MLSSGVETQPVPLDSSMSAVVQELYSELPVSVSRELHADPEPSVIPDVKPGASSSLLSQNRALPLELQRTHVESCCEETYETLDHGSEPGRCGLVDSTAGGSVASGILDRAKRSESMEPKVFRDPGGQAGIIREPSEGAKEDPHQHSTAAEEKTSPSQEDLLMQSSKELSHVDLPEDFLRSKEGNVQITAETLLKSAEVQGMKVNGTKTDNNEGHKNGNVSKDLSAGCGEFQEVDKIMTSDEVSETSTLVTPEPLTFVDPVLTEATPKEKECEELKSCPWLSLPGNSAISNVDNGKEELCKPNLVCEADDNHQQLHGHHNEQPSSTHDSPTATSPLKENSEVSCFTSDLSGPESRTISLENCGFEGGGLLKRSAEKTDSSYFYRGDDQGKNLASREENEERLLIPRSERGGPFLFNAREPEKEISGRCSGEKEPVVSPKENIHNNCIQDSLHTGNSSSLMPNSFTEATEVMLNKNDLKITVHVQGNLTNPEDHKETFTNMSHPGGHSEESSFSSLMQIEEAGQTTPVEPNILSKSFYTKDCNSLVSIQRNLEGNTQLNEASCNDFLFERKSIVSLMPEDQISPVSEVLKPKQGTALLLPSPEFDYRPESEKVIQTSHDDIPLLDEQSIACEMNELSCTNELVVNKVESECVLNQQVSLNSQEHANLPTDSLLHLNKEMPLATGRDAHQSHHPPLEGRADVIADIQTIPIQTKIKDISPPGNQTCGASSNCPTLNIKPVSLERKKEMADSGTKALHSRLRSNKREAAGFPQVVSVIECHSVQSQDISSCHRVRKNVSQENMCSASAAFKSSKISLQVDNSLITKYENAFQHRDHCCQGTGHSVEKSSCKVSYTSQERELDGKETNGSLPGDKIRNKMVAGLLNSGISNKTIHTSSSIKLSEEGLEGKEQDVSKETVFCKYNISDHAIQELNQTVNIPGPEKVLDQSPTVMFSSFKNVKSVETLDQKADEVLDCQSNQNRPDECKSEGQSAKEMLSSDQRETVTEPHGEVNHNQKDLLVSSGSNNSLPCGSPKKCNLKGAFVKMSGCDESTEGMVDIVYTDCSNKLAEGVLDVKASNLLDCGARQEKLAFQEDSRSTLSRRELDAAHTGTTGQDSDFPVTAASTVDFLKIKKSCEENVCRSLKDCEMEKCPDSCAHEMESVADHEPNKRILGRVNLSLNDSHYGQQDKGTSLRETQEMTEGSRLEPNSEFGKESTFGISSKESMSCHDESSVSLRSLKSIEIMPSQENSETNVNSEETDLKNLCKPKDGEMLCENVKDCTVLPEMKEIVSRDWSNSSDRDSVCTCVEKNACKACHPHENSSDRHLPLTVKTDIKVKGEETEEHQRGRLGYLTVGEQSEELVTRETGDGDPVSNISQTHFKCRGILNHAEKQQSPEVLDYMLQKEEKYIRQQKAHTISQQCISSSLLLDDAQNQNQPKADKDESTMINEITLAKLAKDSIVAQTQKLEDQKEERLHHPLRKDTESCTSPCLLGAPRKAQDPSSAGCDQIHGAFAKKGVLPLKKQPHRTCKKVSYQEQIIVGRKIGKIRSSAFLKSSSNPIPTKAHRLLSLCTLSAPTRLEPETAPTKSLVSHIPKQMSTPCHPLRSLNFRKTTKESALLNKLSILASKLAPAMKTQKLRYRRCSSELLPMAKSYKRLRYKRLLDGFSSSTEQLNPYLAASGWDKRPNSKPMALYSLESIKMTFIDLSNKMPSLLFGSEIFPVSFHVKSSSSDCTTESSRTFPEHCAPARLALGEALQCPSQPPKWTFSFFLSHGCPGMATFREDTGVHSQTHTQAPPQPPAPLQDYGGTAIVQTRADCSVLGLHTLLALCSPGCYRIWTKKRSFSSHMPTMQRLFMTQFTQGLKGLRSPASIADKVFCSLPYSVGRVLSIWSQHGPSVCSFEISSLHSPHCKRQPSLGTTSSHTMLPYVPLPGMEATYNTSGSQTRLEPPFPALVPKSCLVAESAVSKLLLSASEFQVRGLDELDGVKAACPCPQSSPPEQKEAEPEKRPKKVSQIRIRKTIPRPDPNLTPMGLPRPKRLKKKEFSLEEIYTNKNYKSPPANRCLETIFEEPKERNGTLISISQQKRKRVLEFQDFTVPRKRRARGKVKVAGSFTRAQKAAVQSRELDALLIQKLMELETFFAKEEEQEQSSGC
inactive: [2] -0.205 | [4] -0.176 | vorinostat -0.009

POM121 (UniProt Q96HA1)
inactive: [1] -0.015 | [2] -0.199 | [4] -0.083 | entinostat 0.01 | vorinostat 0.055 | citarinostat 0.045 | [5] 0.05 | [6] -0.045

PIK3CD (UniProt O00329)
Chain of UniProt O00329 (O00329 whole entry, looked up): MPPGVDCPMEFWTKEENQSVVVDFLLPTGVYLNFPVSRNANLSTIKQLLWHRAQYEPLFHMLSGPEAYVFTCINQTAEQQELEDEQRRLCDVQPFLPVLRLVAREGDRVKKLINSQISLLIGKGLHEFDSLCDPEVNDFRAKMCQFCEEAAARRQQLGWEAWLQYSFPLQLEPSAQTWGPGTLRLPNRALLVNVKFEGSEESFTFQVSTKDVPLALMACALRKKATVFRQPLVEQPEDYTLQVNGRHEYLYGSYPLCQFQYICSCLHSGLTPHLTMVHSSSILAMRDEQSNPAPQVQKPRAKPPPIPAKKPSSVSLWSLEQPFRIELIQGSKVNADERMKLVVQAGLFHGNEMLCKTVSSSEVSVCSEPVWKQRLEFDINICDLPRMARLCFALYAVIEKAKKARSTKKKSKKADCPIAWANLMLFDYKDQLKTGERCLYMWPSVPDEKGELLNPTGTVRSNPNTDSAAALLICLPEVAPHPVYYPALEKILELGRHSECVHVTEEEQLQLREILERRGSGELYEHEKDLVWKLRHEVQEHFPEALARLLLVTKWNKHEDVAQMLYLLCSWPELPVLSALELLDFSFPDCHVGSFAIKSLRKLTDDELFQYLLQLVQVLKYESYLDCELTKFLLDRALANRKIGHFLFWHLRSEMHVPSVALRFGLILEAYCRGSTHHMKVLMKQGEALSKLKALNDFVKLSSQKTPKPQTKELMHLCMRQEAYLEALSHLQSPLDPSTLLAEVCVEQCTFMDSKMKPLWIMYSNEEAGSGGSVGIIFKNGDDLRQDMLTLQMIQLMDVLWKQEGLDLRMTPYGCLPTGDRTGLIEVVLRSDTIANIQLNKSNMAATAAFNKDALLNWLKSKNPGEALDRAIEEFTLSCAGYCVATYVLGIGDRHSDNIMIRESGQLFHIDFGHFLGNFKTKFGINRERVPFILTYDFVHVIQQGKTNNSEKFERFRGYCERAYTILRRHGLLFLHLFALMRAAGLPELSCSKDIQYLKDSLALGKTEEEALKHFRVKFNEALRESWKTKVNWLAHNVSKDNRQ
inactive: [1] 0.086 | [2] 0.014 | [4] -0.047 | entinostat -0.008 | citarinostat -0.285 | [5] -0.092 | [6] 0.143

PCNX1 (UniProt Q96RV3)
inactive: [3] 0.042 | [4] -0.043 | citarinostat -0.237 | silmitasertib -0.11 | [5] -0.14 | [6] -0.269

PUF60 isoform 2 (UniProt Q9UHX1)
Chain of UniProt Q9UHX1 (Q9UHX1 whole entry, looked up): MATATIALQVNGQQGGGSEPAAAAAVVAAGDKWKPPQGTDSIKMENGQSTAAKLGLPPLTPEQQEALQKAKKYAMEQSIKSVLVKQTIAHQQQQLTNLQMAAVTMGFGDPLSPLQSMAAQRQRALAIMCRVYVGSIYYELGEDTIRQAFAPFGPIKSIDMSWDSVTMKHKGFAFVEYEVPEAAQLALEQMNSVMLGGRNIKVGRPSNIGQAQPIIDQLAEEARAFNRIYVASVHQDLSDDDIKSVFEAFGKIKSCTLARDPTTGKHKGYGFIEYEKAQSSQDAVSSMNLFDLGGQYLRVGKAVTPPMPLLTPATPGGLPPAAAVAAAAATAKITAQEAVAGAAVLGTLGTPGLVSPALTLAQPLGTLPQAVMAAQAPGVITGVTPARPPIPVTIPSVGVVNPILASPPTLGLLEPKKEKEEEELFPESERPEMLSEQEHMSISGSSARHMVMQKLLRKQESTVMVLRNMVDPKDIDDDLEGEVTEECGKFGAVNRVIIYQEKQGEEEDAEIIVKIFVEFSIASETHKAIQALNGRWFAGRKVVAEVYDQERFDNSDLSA
inactive: [2] 0.024 | [3] -0.137 | [4] 0.21 | silmitasertib 0.069

PSMA3 (UniProt G3V4X5)
inactive: [4] -0.055

PRKX (UniProt P51817)
inactive: [3] -0.243 | silmitasertib 0.153

PSMD8 (UniProt K7ERW6)
inactive: [4] -0.417

PUM1 (UniProt Q14671)
inactive: [2] 0.058 | vorinostat -0.037

PTEN isoform 2 (UniProt P60484)
inactive: vorinostat 0.024 | citarinostat 0.089 | [6] 0.066

PHRF1 (UniProt Q9P1Y6)
inactive: [3] 0.148 | silmitasertib 0.176

PSD3 (UniProt Q9NYI0)
active: [2] -0.262
inactive: [3] -0.14 | [4] -0.113 | citarinostat 0.017 | silmitasertib -0.095 | [6] -0.02

PSMC1 (UniProt G3V4X1)
inactive: vorinostat 0.168

PCF11 (UniProt O94913)
inactive: [2] -0.047 | [3] -0.333 | [4] -0.179 | vorinostat -0.04 | citarinostat 0.001 | silmitasertib -0.113 | [6] 0.112

PCID2 (UniProt Q5JVF3)
inactive: [1] -0.019 | [3] -0.103 | [4] 0.06 | entinostat 0.12 | vorinostat 0.199 | citarinostat -0.004 | silmitasertib 0.038 | [5] -0.15 | [6] 0.062

PDSS2 (UniProt Q86YH6)
inactive: [1] -0.108 | [2] -0.015 | [4] 0.011 | entinostat -0.009 | vorinostat 0.041 | citarinostat 0.018 | [5] 0.026 | [6] -0.029

POGZ (UniProt Q7Z3K3)
active: [6] -0.483
inactive: [1] 0.009 | [2] 0.167 | [4] -0.028 | entinostat -0.031 | vorinostat -0.186 | citarinostat -0.206 | [5] -0.114
